This is part of a sample that, as a whole, favours compounds with a hit. Of some 83,000 tested, about 20% had one in any assay.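 The endpoint reported here, percent growth, reads 100 for growth as untreated, 0 for no net growth and -100 for all cells dead.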 Unmarked numbers belong to inactive results. The source made the active and inactive calls. Rule for the calls: active = growth percent below 10; inactive = the rest.

The source of these data is PubChem BioAssay (NCI).

Among the test systems are SK-MEL-2 melanoma; EKVX NSCLC; SN12C renal; UO-31 renal; TK-10 renal; ACHN renal; CAKI-1 renal; A498 renal; CCRF-CEM leukemia; MOLT-4 leukemia.
What all share (experiment): NCI-60 one-dose screen, 48 h (100 = growth as untreated, 0 = no growth, -100 = all killed)
Holding throughout (conditions): 10 µM unless noted

With `CCCCCC[n+]1ccc(SCC(=O)n2ccc3ccccc32)c2ccccc21`, the growth was 94.3% with SK-MEL-2 melanoma; 83.8% in the assay on EKVX NSCLC; 88.8% with SN12C renal; 68.6% with UO-31 renal; 108% in the assay with TK-10 renal; 87.2% in the assay with ACHN renal. Moreover, the growth in the assay on CAKI-1 renal is 78.4%; with A498 renal it was 115%; in the assay on CCRF-CEM leukemia it was 77.3%; in the assay on MOLT-4 leukemia it was 79.4%.
As for `CCN(CC)c1ccc(/C=N/NC(=O)c2ccc(S(N)(=O)=O)cc2)cc1`, the growth in the assay on SK-MEL-2 melanoma was 38.7%; with EKVX NSCLC, 23.6%; with SN12C renal, 35.9%; in the assay with UO-31 renal, 13.3%; in the assay on TK-10 renal it was 42.9%; in the assay with ACHN renal it was 14.6%. For the same compound, the growth in the assay on CAKI-1 renal was 23%; in the assay on A498 renal it was 44.3%; in the assay on CCRF-CEM leukemia it was 15.4%; with MOLT-4 leukemia, 14.2%.
On to `Cc1ccc(NC2=C(Cl)C(=O)c3nc(C)ccc3C2=O)c(C)c1`, for which the growth in the assay on SK-MEL-2 melanoma is 4.04% (active); in the assay with EKVX NSCLC, 49.1%; in the assay on SN12C renal it was -69.1% (active); in the assay with UO-31 renal it was -13% (active); in the assay with TK-10 renal it was 126%; with ACHN renal, -24.7% (active). Also, the growth with CAKI-1 renal was 85.5%; in the assay with A498 renal, 60.5%; with CCRF-CEM leukemia, 1.19% (active); in the assay with MOLT-4 leukemia, 1.38% (active).
`CCc1cc2c(cc1Cl)nc1c(=O)[nH]c(=O)nc-1n2CCOCC(C)C`: the growth in the assay on SK-MEL-2 melanoma is 80.1%; with EKVX NSCLC, 68.1%; in the assay on SN12C renal, 57.4%; in the assay with UO-31 renal, 57.1%; in the assay with TK-10 renal, 176%; with ACHN renal, 60%. Besides, the growth was 67.7% with CAKI-1 renal, 76.4% in the assay with A498 renal, 77.6% in the assay on CCRF-CEM leukemia and 64.1% in the assay on MOLT-4 leukemia.
`CCNCCOc1ccc(/C(=C(/CC)c2ccc(Cl)cc2)c2ccc(OCCCN(C)C)cc2)cc1`: the growth with SK-MEL-2 melanoma was -84% (active); in the assay with EKVX NSCLC it was -84.4% (active); in the assay with SN12C renal, -85.6% (active); in the assay on UO-31 renal, -95.6% (active); in the assay on TK-10 renal, -89.8% (active); with ACHN renal, -98% (active). Moreover, the growth in the assay with CAKI-1 renal is -75.1% (active); with A498 renal, -86.3% (active); with CCRF-CEM leukemia, -37.5% (active); with MOLT-4 leukemia, -62.6% (active).
As to `Cn1ncc2c(C(=O)c3ccc(F)cc3)nc(C(C)(C)C)nc21`, the growth was 103% with SK-MEL-2 melanoma; 98.9% in the assay with EKVX NSCLC; 96.2% in the assay with SN12C renal; 93.9% with UO-31 renal; 82% in the assay with TK-10 renal; 99.1% with ACHN renal. In addition, the growth in the assay on CAKI-1 renal is 89.5%; with A498 renal it was 58.4%; in the assay on CCRF-CEM leukemia it was 103%; with MOLT-4 leukemia it was 92.6%.
Consider `O=C(/C=C/Nc1ccc(S(=O)(=O)Nc2ncccn2)cc1)c1ccc(N=Cc2c(O)[nH]c3ccccc23)cc1`, for which the growth in the assay on SK-MEL-2 melanoma is 118%; with EKVX NSCLC it was 103%; in the assay on SN12C renal, 98.3%; in the assay on UO-31 renal it was 92.4%; with TK-10 renal it was 112%; in the assay on ACHN renal, 106%. The growth is 94.4% in the assay on CAKI-1 renal, 98.5% in the assay on A498 renal, 104% in the assay with CCRF-CEM leukemia and 109% in the assay on MOLT-4 leukemia.
In the case of `CC1(C)CC[C@]2(C(=O)NCCCCCCN(CCCN)CCCN)CC[C@]3(C)C(=CC[C@@H]4[C@@]5(C)CC[C@H](O)C(C)(C)[C@@H]5CC[C@]43C)[C@@H]2C1`, the growth with SK-MEL-2 melanoma was 113%; in the assay with EKVX NSCLC it was 91.8%; in the assay with SN12C renal, 96.4%; in the assay on UO-31 renal it was 85.7%; with TK-10 renal, 106%; in the assay on ACHN renal, 105%. For the same compound, the growth in the assay on CAKI-1 renal was 75.2%; in the assay with A498 renal, 117%; with CCRF-CEM leukemia, 105%; with MOLT-4 leukemia, 102%.
Take `CC1=C(C)C(=O)C(Nc2ccc3c(c2)OCCO3)=C(Br)C1=O`: the growth was 114% with SK-MEL-2 melanoma; 73.7% with EKVX NSCLC; 99.7% in the assay on SN12C renal; 95.8% in the assay with UO-31 renal; 135% in the assay with TK-10 renal; 101% in the assay with ACHN renal. For the same compound, the growth in the assay on CAKI-1 renal was 102%; with A498 renal, 103%; in the assay on CCRF-CEM leukemia, 13.2%; in the assay with MOLT-4 leukemia it was -7.79% (active).
On to `COc1cc(NC(=O)Nc2cccc(-c3cc(=O)c4c(OC)c(OC)c(OC)cc4o3)c2)cc(OC)c1OC`, for which the growth with SK-MEL-2 melanoma was 49.3%; in the assay with EKVX NSCLC, 62.2%; in the assay on SN12C renal, 38.5%; in the assay on UO-31 renal, 24.7%; with TK-10 renal, 64.9%; with ACHN renal, 56.1%. For the same compound, the growth is 35.4% with CAKI-1 renal, 19.1% with A498 renal, 35.4% in the assay on CCRF-CEM leukemia and 32.1% in the assay on MOLT-4 leukemia.
For `CCOP(=O)(OCC)OC[C@]12CCC(C)(C)C[C@H]1C1=CC[C@@H]3[C@@]4(C)CC[C@H](OP(=O)(OCC)OCC)C(C)(C)[C@@H]4CC[C@@]3(C)[C@]1(C)CC2`, the growth was 88.2% in the assay with SK-MEL-2 melanoma; 55% in the assay with EKVX NSCLC; 55.3% in the assay with SN12C renal; 34.2% in the assay on UO-31 renal; 67.4% with TK-10 renal; 67.2% in the assay on ACHN renal. Also, the growth was 45.9% in the assay with CAKI-1 renal, 79.8% in the assay with A498 renal, 49.2% in the assay with CCRF-CEM leukemia and 32.7% in the assay with MOLT-4 leukemia.
Take `COc1ccc2[nH]cc(/C=N/Nc3ccnc4cc(Cl)ccc34)c2c1`: the growth with SK-MEL-2 melanoma was -83.6% (active); with EKVX NSCLC, -96.5% (active); in the assay with SN12C renal, -100% (active); in the assay on UO-31 renal it was -100% (active); in the assay on TK-10 renal, -96.5% (active); in the assay on ACHN renal, -100% (active). In addition, the growth in the assay on CAKI-1 renal is -99.9% (active); in the assay on A498 renal, -98.6% (active); with CCRF-CEM leukemia, -42.8% (active); in the assay with MOLT-4 leukemia, -48.4% (active).
`O=c1nc(Nc2ccc([N+](=O)[O-])cc2O)sc2ccccc12`: the growth in the assay with SK-MEL-2 melanoma was 39.4%; in the assay on EKVX NSCLC, 38%; in the assay on SN12C renal, 34.5%; in the assay with UO-31 renal, 35.8%; in the assay with TK-10 renal it was 82%; in the assay with ACHN renal, 43.5%. The growth in the assay with CAKI-1 renal is 33%; with A498 renal it was -7.49% (active); with CCRF-CEM leukemia, 16.6%; with MOLT-4 leukemia it was 31.1%.
